The source made the active and inactive calls.
Columns and labels:
[1] = test system: Human papillomavirus type 1a protein E7 (residues 44-93); experiment: small molecules binding HPV E7 44-93 – biochemical, small-molecule microarray, residues 44-93, 635 nm fluorescence, primary screen (AID 1108); conditions: fluorescence 635 nm, higher = more signal;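 note: E7 fragment applied at 1 µg/mL in TBST for 1 h at 4 C; score combines spot fluorescence with its signal to noise ratio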
[2] = hepatitis C replication reporter changes, two-sided – Huh7 cells, luciferase reporter, HCV replication inhibitor project, primary screen (AID 1109); conditions: Huh7 HCV replicon luciferase reporter, 48 h; higher = more signal;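 note: huh7 hepatoma cells harbouring a luciferase neomycin HCV replicon reporter; luciferase luminescence as measure of HCV replicon replication; test concentration not given here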
[3] = biological target: Left-right determination factor 2 (Homo sapiens) (UniProt O00292); experiment: small molecules binding LEFTY2 protein – biochemical, small-molecule microarray, 635 nm fluorescence scan, primary screen (AID 1110); conditions: higher = more signal
Left-right determination factor 2 (Homo sapiens), sequence (O00292 whole entry, looked up): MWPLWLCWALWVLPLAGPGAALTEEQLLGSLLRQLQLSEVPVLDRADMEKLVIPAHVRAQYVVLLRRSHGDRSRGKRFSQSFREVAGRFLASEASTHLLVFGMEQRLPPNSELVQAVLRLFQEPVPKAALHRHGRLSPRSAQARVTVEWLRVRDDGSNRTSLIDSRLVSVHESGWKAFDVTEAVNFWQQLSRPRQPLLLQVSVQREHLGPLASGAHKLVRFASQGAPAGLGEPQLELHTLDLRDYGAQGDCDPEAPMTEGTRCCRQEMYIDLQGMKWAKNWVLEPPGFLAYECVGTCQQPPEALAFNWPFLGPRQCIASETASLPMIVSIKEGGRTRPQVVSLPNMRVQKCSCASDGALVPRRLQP

[4] = biological target: Calmodulin-1 (Homo sapiens) (UniProt P0DP23); experiment: small molecules binding calmodulin-1 with EGTA – biochemical, small-molecule microarray, Cy5-labelled CALM1, profiling panel (AID 1111); conditions: Cy5-CALM1 binding fluorescence, higher = more signal;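 note: labelled calmodulin applied in Tris saline Tween buffer holding calcium plus EGTA and DTT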
[5] = biological target: Calmodulin-1 (Homo sapiens) (UniProt P0DP23); experiment: small molecules binding Ca-loaded calmodulin-1 – biochemical, small-molecule microarray, Cy5-labelled CALM1, plus calcium, artefact control for SMM control-protein annotation, profiling panel (AID 1112); conditions: Cy5-CALM1 binding fluorescence, higher = more signal;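 note: score merges spot fluorescence with signal to noise from triplicate slides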
[6] = probe aWnt5a binding to arrayed compounds – biochemical, biotinylated probe, 635/667 nm fluorescence, primary screen (AID 1113); conditions: small-molecule microarray, higher = more signal;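 note: score merges 667 nm fluorescence intensity with signal-to-noise per printed feature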
[7] = probe aShh binding to arrayed compounds – biochemical, biotinylated probe, 635/667 nm fluorescence, primary screen (AID 1114); conditions: small-molecule microarray, higher = more signal;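 note: probe is biotin-labelled aShh protein from a stem cell growth factor screen; measures binding of labelled protein to compounds printed on the slide; score merges feature fluorescence at 667 nm with signal-to-noise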
[8] = probe aNog binding to arrayed compounds – biochemical, biotinylated probe, 635/667 nm fluorescence, primary screen (AID 1115); conditions: small-molecule microarray, higher = more signal;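 note: probe is biotinylated aNog protein used at 0.15 µg/mL for 1 h at 4 C; z-score combines 667 nm fluorescence of each spot with its signal to noise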
[9] = biological target: Torsin-1A-interacting protein 1 (Homo sapiens) (UniProt Q5JTV8); experiment: compound microarray binding of lysate hLAP1 – cell lysate, small-molecule microarray, COS7 lysate, 635/667 nm fluorescence, primary screen (AID 1116); conditions: 635 nm fluorescence, higher = more signal
Torsin-1A-interacting protein 1 (Homo sapiens), sequence (Q5JTV8 whole entry, looked up): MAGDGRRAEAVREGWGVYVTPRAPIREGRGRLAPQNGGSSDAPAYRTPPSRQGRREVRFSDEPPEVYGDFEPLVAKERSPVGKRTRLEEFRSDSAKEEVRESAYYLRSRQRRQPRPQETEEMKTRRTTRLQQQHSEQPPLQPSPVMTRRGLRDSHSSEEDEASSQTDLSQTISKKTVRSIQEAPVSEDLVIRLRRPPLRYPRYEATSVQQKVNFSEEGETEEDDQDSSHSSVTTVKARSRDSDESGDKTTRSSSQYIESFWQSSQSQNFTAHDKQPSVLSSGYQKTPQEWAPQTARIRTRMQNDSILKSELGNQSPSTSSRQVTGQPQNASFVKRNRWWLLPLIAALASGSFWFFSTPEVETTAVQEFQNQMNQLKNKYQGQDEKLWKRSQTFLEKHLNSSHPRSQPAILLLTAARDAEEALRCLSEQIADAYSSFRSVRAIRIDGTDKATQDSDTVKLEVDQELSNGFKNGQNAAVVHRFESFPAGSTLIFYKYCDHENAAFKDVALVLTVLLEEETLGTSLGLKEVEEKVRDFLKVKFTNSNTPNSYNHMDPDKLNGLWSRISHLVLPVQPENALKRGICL

[10] = biological target: Alpha-bungarotoxin (Bungarus multicinctus) (UniProt P60615); experiment: compounds binding labelled alpha-BTX control protein – biochemical, small-molecule microarray, Alexa647 label, 635/667 nm fluorescence, artefact control for SMM control protein annotation, profiling panel (AID 1117); conditions: alpha-BTX-A647 binding fluorescence, higher = more signal
Alpha-bungarotoxin (Bungarus multicinctus), sequence (P60615 whole entry, looked up): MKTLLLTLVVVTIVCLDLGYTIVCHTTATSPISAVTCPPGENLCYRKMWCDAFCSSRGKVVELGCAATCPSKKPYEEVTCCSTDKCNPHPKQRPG

Albumin (Bos taurus) = Albumin (Bos taurus) (UniProt P02769); experiment: compounds binding labelled BSA control protein – biochemical, small-molecule microarray, Alexa647 label, 635/667 nm fluorescence, artefact control for SMM control protein annotation, profiling panel (AID 1118); conditions: BSA-A647 binding, fluorescence 635 nm, higher = more signal;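 note: score merges 667 nm emission intensity and signal-to-noise per printed compound spot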
Albumin (Bos taurus), sequence (P02769 whole entry, looked up): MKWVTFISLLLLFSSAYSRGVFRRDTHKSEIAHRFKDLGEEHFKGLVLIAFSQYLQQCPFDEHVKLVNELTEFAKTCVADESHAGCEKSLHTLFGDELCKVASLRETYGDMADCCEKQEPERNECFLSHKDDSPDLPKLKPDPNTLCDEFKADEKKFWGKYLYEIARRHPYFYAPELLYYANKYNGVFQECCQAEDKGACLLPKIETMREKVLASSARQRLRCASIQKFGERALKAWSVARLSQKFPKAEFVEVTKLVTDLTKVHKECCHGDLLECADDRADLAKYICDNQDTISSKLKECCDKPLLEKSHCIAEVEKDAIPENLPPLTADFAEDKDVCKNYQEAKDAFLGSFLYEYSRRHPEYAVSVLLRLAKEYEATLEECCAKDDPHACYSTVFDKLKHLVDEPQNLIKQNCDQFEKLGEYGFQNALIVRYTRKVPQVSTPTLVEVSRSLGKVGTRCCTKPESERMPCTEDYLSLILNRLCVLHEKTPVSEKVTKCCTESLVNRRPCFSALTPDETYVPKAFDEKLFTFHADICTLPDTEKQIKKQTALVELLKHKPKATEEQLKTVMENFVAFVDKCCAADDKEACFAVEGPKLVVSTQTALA

[11] = probe aXIP binding to arrayed compounds – biochemical, NeuroSMM set, 635/667 nm fluorescence, primary screen (AID 1119); conditions: small-molecule microarray, higher = more signal, called active from +8 up or from −8 down;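 note: probe is the protein aXip251-270 applied at 1 µg/mL to compound-printed slides; binding of probe to printed compounds measured as 667 nm fluorescence plus signal to noise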
[12] = probe aNOTCH3 binding on compound microarray – biochemical, small-molecule microarray, 635/667 nm fluorescence, primary screen (AID 1120); conditions: higher = more signal;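 note: probe is a biotin-tagged antibody raised against NOTCH3 rather than NOTCH3 protein; score merges spot fluorescence near 667 nm with spot signal to noise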
[13] = probe aNOTCH2 binding on compound microarray – biochemical, small-molecule microarray, 635/667 nm fluorescence, primary screen (AID 1121); conditions: higher = more signal;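 note: score merges feature fluorescence read at 667 nm with its signal to noise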
[14] = biological target: Carbonic anhydrase 2 (Homo sapiens) (UniProt P00918); experiment: compounds binding carbonic anhydrase 2 – biochemical, small-molecule microarray, Alexa647-labelled CAII, profiling panel (AID 1122); conditions: CAII-A647 binding fluorescence, higher = more signal
[15] = COS7 lysate on small-molecule microarray, probe aHis, 635 nm (AID 1123); conditions: COS7 cell lysate, fluorescence, higher = more signal;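 note: z-score combines 667nm fluorescence intensity with signal-to-noise per printed compound spot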
[16] = probe aLAP1 signal on lysate-treated microarray – cell lysate, small-molecule microarray, COS7 lysate, primary screen (AID 1124); conditions: probe aLAP1, fluorescence, higher = more signal;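 note: lysate comes from COS7 cells expressing LAP1 and is applied at 0.3 µg/mL; score merges spot fluorescence near 667 nm with signal-to-noise over triplicate slides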
Sam68 (KHDRBS1) = experiment: compounds binding KHDRBS1 protein – biochemical, small-molecule microarray, 635 nm fluorescence, primary screen (AID 1125); conditions: higher = more signal;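 note: score merges 667 nm channel intensity with signal to noise over triplicate slides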
[17] = test system: Chordin-like protein 2 (CHRDL2); experiment: compounds binding chordin-like 2 – biochemical, small-molecule microarray, 635 nm fluorescence, primary screen (AID 1126); conditions: fluorescence 635 nm, higher = more signal;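 note: printed compound slides probed with Chrdl2 protein at 4 µg/mL for 1 h at 4 C; score merges 667 nm emission intensity with signal to noise over three replicate slides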
[18] = biological target: Concanavalin-A (Canavalia ensiformis) (UniProt P02866); experiment: compounds binding concanavalin A lectin – biochemical, small-molecule microarray, Alexa647 label, 635 nm, artefact control for SMM control protein annotation, primary screen (AID 1127); conditions: ConA-A647 binding fluorescence, higher = more signal;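 note: z combines 667 nm emission intensity with signal-to-noise across three replicate slides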
Concanavalin-A (Canavalia ensiformis), sequence (P02866 whole entry, looked up): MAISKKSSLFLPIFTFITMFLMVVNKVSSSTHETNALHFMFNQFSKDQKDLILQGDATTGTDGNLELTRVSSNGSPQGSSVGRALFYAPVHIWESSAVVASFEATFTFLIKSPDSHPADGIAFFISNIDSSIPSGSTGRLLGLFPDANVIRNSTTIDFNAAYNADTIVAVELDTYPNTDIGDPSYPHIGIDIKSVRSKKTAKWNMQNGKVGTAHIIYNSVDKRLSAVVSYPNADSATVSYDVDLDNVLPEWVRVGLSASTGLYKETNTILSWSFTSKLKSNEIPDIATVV

Cc1ccc(S[C@]2(C(=O)NCc3ccccc3)CC(=O)N(C3Cc4ccccc4C3)[C@@H]2c2ccc(CO)cc2I)cc1
composite z-score [1]: 0.241 | z-score [2]: -1.63 | composite z-score [3]: -1.53 | composite z-score [4]: -0.733 | composite z-score [5]: -0.0933 | composite z-score [6]: -0.0896 | composite z-score [7]: -0.364 | composite z-score [8]: -0.0496 | composite z-score [9]: -0.129 | composite z-score [10]: 1.3 | composite z-score (Albumin (Bos taurus)): 0.254 | composite Z-score [11]: 3.63 (inactive) | composite z-score [12]: -0.187 | composite z-score [13]: -0.0716 | composite z-score [14]: 0.341 | composite z-score [15]: 0.401 | composite z-score [16]: 0.458 | composite z-score (Sam68 (KHDRBS1)): 0.269 | composite z-score [17]: -0.224 | composite z-score [18]: -0.462

C[N+](C)(C)CCCCCCNC(=O)[C@@H]1C[C@@H]2C(=O)NCC(=O)N2[C@@H]1c1ccc(O)cc1
composite z-score [1]: 1.33 | z-score [2]: 1.33 | composite z-score [3]: 0.549 | composite z-score [4]: 0.334 | composite z-score [5]: -0.431 | composite z-score [6]: -0.124 | composite z-score [7]: -0.244 | composite z-score [8]: -0.196 | composite z-score [9]: 1.03 | composite z-score [10]: 1.9 | composite z-score (Albumin (Bos taurus)): -0.356 | composite Z-score [11]: 0.607 (inactive) | composite z-score [12]: 0.0636 | composite z-score [13]: -0.174 | composite z-score [14]: 0.618 | composite z-score [15]: 1.69 | composite z-score [16]: 0.393 | composite z-score (Sam68 (KHDRBS1)): 1.06 | composite z-score [17]: 1.3 | composite z-score [18]: 0.788

C[N+](C)(C)CCCC[C@@H]1NC(=O)[C@H]2C[C@@H](C(=O)NCCCCCCN)[C@@H](c3cccc(OCCO)c3)N2C1=O
composite z-score [1]: 1.4 | z-score [2]: 0.347 | composite z-score [3]: 1.39 | composite z-score [4]: 1.11 | composite z-score [5]: 1.13 | composite z-score [6]: 0.469 | composite z-score [7]: 0.705 | composite z-score [8]: 2.31 | composite z-score [9]: 1.21 | composite z-score [10]: 0.995 | composite z-score (Albumin (Bos taurus)): 0.149 | composite Z-score [11]: 0.514 (inactive) | composite z-score [12]: 0.536 | composite z-score [13]: 0.198 | composite z-score [14]: 0.752 | composite z-score [15]: 2.07 | composite z-score [16]: 1.04 | composite z-score (Sam68 (KHDRBS1)): 1.3 | composite z-score [17]: 0.886 | composite z-score [18]: 0.936

C[C@@]1([C@@H](NC(=O)c2cccs2)c2ccc(-c3ccccc3)cc2)C[C@H]1C1CCCCC1
composite z-score [1]: -0.309 | z-score [2]: -1.47 | composite z-score [3]: -0.919 | composite z-score [4]: 0.645 | composite z-score [5]: 0.111 | composite z-score [6]: -0.302 | composite z-score [7]: -0.478 | composite z-score [8]: 0.356 | composite z-score [9]: 0.0643 | composite z-score [10]: -0.344 | composite z-score (Albumin (Bos taurus)): 0.0881 | composite Z-score [11]: 0.0169 (inactive) | composite z-score [12]: -0.0027 | composite z-score [13]: -0.343 | composite z-score [14]: 0.786 | composite z-score [15]: 3.02 | composite z-score [16]: -0.165 | composite z-score (Sam68 (KHDRBS1)): -0.307 | composite z-score [17]: -0.237 | composite z-score [18]: -0.419

CN(C)CCCCNC(=O)[C@H]1C[C@H]2C(=O)N[C@@H](CCCC[N+](C)(C)C)C(=O)N2[C@H]1c1cccc(OCCO)c1
composite z-score [1]: 1.37 | z-score [2]: -0.156 | composite z-score [3]: 0.206 | composite z-score [4]: 0.285 | composite z-score [5]: -0.166 | composite z-score [6]: -0.0792 | composite z-score [7]: 0.13 | composite z-score [8]: 0.0286 | composite z-score [9]: 0.116 | composite z-score [10]: 0.112 | composite z-score (Albumin (Bos taurus)): -0.355 | composite Z-score [11]: 2.15 (inactive) | composite z-score [12]: -0.0774 | composite z-score [13]: -0.112 | composite z-score [14]: 0.798 | composite z-score [15]: 0.726 | composite z-score [16]: 0.448 | composite z-score (Sam68 (KHDRBS1)): 1.15 | composite z-score [17]: 1.23 | composite z-score [18]: 1

COCCOC(=O)N1C(=O)[C@@]2(c3cc(C#CCCO)ccc31)[C@H](C(=O)N1CCc3cc(OC)c(OC)cc3C1)[C@H]1C(=O)O[C@H](c3ccccc3)[C@H](c3ccccc3)N1[C@@H]2c1ccc(OCCO)cc1
composite z-score [1]: 1.32 | z-score [2]: -1.32 | composite z-score [3]: 0.887 | composite z-score [4]: 0.842 | composite z-score [5]: 0.224 | composite z-score [6]: -0.0731 | composite z-score [7]: -0.304 | composite z-score [8]: 0.299 | composite z-score [9]: 0.868 | composite z-score [10]: 0.826 | composite z-score (Albumin (Bos taurus)): 0.455 | composite Z-score [11]: 0.552 (inactive) | composite z-score [12]: 0.19 | composite z-score [13]: -0.147 | composite z-score [14]: 0.476 | composite z-score [15]: 1.54 | composite z-score [16]: 0.765 | composite z-score (Sam68 (KHDRBS1)): 1.3 | composite z-score [17]: 0.956 | composite z-score [18]: 1.09

CN(C)CCCC[C@@H]1NC(=O)[C@H]2C[C@@H](C(=O)NCCCCCCNC(=O)CS)[C@@H](c3ccc(O)cc3)N2C1=O
composite z-score [1]: 1.3 | z-score [2]: 0.344 | composite z-score [3]: -0.603 | composite z-score [4]: -0.445 | composite z-score [5]: -0.107 | composite z-score [6]: -0.221 | composite z-score [7]: 0.194 | composite z-score [8]: -0.541 | composite z-score [9]: 2.53 | composite z-score [10]: -0.945 | composite z-score (Albumin (Bos taurus)): 0.468 | composite Z-score [11]: -0.131 (inactive) | composite z-score [12]: -0.159 | composite z-score [13]: -0.14 | composite z-score [14]: 0.802 | composite z-score [15]: 2.66 | composite z-score [16]: 0.957 | composite z-score (Sam68 (KHDRBS1)): 0.457 | composite z-score [17]: -0.0412 | composite z-score [18]: -0.263

COC(=O)C(CC#Cc1ccc2c(c1)[C@]1(C(=O)N2)[C@H](c2ccc(OCCO)cc2)N2[C@H](c3ccccc3)[C@H](c3ccccc3)OC(=O)[C@H]2[C@@H]1C(=O)O)C(=O)OC
composite z-score [1]: 0.324 | z-score [2]: -0.442 | composite z-score [3]: 0.431 | composite z-score [4]: 1.23 | composite z-score [5]: 0.707 | composite z-score [6]: 0.0438 | composite z-score [7]: 0.446 | composite z-score [8]: 0.812 | composite z-score [9]: 2.1 | composite z-score [10]: 1.83 | composite z-score (Albumin (Bos taurus)): 0.803 | composite Z-score [11]: 0.419 (inactive) | composite z-score [12]: 0.328 | composite z-score [13]: 0.224 | composite z-score [14]: 0.724 | composite z-score [15]: 1.37 | composite z-score [16]: 0.26 | composite z-score (Sam68 (KHDRBS1)): 1.28 | composite z-score [17]: 0.368 | composite z-score [18]: 1.15

COC(=O)[C@@]1(Cc2ccccc2)[C@H]2c3cc(C(=O)N(C)C)n(Cc4ccccn4)c3C[C@H]2CN1C(=O)c1ccccc1
composite z-score [1]: -0.271 | z-score [2]: -0.903 | composite z-score [3]: -0.0545 | composite z-score [4]: 1.92 | composite z-score [5]: 1.35 | composite z-score [6]: 0.241 | composite z-score [7]: -0.0849 | composite z-score [8]: 0.85 | composite z-score [9]: 1.77 | composite z-score [10]: 0.94 | composite z-score (Albumin (Bos taurus)): 0.723 | composite Z-score [11]: 0.146 (inactive) | composite z-score [12]: 0.127 | composite z-score [13]: 0.269 | composite z-score [14]: 0.971 | composite z-score [15]: 3.31 | composite z-score [16]: 1.22 | composite z-score (Sam68 (KHDRBS1)): 1.03 | composite z-score [17]: -1.4 | composite z-score [18]: 1.08

COc1ccc(CCNC(=O)[C@@H]2c3ccccc3C(=O)N(Cc3ccccc3)[C@H]2c2ccc(CO)cc2)cc1
composite z-score [1]: 1.43 | z-score [2]: -1.17 | composite z-score [3]: 0.117 | composite z-score [4]: -0.0056 | composite z-score [5]: -0.904 | composite z-score [6]: -0.0512 | composite z-score [7]: -0.0813 | composite z-score [8]: -0.293 | composite z-score [9]: 1.15 | composite z-score [10]: 0.36 | composite z-score (Albumin (Bos taurus)): 0.286 | composite Z-score [11]: -0.149 (inactive) | composite z-score [12]: -0.199 | composite z-score [13]: -0.0562 | composite z-score [14]: 0.735 | composite z-score [15]: 1.64 | composite z-score [16]: 1.36 | composite z-score (Sam68 (KHDRBS1)): 1.34 | composite z-score [17]: 0.156 | composite z-score [18]: 0.526

— PubChem BioAssay
